Test results as given in PubChem BioAssay (Tox21).
Inconclusive results are not listed. Where a call stands in place of a potency, no number is given. Active and inactive are the calls of the source. Calls follow the shape of the dose curve; as a rule, active = well fitted cell-killing curve with a large enough effect in the repeat runs; inconclusive = weak or mixed curves, or effect the other way; inactive = flat fitted curve, though single readings scatter.

Assay: qHTS assay to identify small molecule agonists of the sonic hedgehog signaling (Shh) pathway - cell viability counter screen (AID 1259366); also: nearly all actives have a fitted effect of over 50% in size
Conditions: NIH/3T3 Gli1-Luc viability, CellTiter-Fluor, 24 h; series mostly up to 92.4 µM
Description: National Center for Advancing Translational Sciences [NCATS]
NIH Chemical Genomics Center [NCGC]
U.S. Environmental Protection Agency [EPA]
National Institutes of Environmental Health Sciences [NIEHS]
National Toxicology Program [NTP]
U.S. Food and Drug Administration [FDA]
The sonic hedgehog (Shh) pathway is essential for normal embryonic development. Dysregulation of the Shh pathway can cause severe developmental defects in organs. Therefore chemicals that interfere with the pathway are potential developmental toxicants. A cell line designated 3T3Gli1-Luc (DMB/OARSA/CFSAN/FDA, Laurel, MD), a NIH/3T3 derived clone containing stably integrated Gli1-Luc reporter is used to detect chemical interference of the Shh pathway, by changes in the expression of the firefly Luc gene under the control of the Gli1 transcriptional response element. This cell line was used to screen Tox21 libraries for identifying and prioritizing the potential developmental toxicants that interfere Shh pathway. The cytotoxicity of the compounds was tested in parallel by measuring the cell viability using CellTiter-Fluor assay system (Promega, Madison, WI) in the same wells.
Tox21 Assay Protocol Summary:
3T3 Gli1-Luc cells were dispensed at 2,000 per well in 5uL of culture medium into white solid bottom 1536-well plates (Greiner Bio-One, Monroe, NC) using a Multidrop Combi (Thermo Scientific, Waltham, MA) dispenser. The assay plates were incubated at 37 C and 5% CO2 for 4hr, and then 23nL of compounds dissolved in DMSO and positive control were transferred using a Pintool station (Wako, San Diego, CA). The assay plates were incubated at 37C and 5% CO2 for 24hr. For viability read, after 23hr of compound treatment, 1uL of CellTiter-Fluor reagent (Promega Corporation, Madison, WI) was added to each well of the assay plates using Flying Reagent Dispenser (FRD, Aurora Discovery, San Diego, CA) and incubated the assay plates at 37C for 1hr. The fluorescence signal was quantified using a ViewLux plate reader (Perkin Elmer, Shelton, CT).

| Compound | Potency |
| --- | --- |
| CCCCN(CCCC)SN(C)C(=O)Oc1cccc2c1OC(C)(C)C2 | inactive |
| CCCCCCCCCCCC#N | inactive |
| O=Cc1cccc(Oc2ccccc2)c1 | inactive |
| CCCCN(CC)C(=O)SCCC | inactive |
| CCCC1COC(Cn2cncn2)(c2ccc(Cl)cc2Cl)O1 (stereo not given) | inactive |
| O=[N+]([O-])c1ccc(Oc2ccc(Cl)cc2Cl)cc1 | inactive |
| CCOP(=S)(OCC)Oc1cnc2ccccc2n1 | inactive |
| CC(C)OC(=O)Nc1cccc(Cl)c1 | inactive |
| CC(C)OC(=O)Nc1ccccc1 | inactive |
| c1ccc(-c2ccccc2)cc1 | inactive |
| Clc1cccc(Cl)c1Cl | inactive |
| CC(Br)C(=O)O (stereo not given) | inactive |
| OCCN(CCO)CCO | inactive |
| Clc1ccc(Cl)cc1 | inactive |
| O=C(NC(=O)c1c(F)cccc1F)Nc1cc(Cl)c(OC(F)(F)C(F)C(F)(F)F)cc1Cl (stereo not given) | inactive |
| Cc1cccc([N+](=O)[O-])c1 | inactive |
| O=C(O)c1ccccn1 | inactive |
| Oc1ccccc1Cl | inactive |
| c1ccc2c(c1)Oc1ccccc1O2 | inactive |
| CC(Oc1ccc(Cl)cc1Cl)C(=O)O (stereo not given) | inactive |

| Compound | Potency |
| --- | --- |
| C#CC(C)(C)NC(=O)c1cc(Cl)cc(Cl)c1 | inactive |
| CC(C)N1C(=O)c2ccccc2NS1(=O)=O | inactive |
| CC1OC(C)OC(C)O1 (stereo not given) | inactive |
| ClCc1cccnc1 | inactive |
| O=[N+]([O-])c1ccccc1 | inactive |
| CON(C)C(=O)Nc1ccc(Cl)c(Cl)c1 | inactive |
| CC(C)=C[C@@H]1[C@@H](C(=O)OCc2coc(Cc3ccccc3)c2)C1(C)C | inactive |
| Cc1ccc([N+](=O)[O-])cc1C | inactive |
| ClCCBr | inactive |
| CC1C=[C-]C=C1.[C-]#[O+].[C-]#[O+].[C-]#[O+].[Mn] | inactive |
| CC(C)(C)OOC(=O)c1ccccc1 | inactive |
| CCN(CC)CCO | inactive |
| CN=C=S | inactive |
| OC(O)C(Cl)(Cl)Cl | inactive |
| C[C@]12CC[C@H]3[C@@H](CC[C@@]45O[C@@H]4C(O)=C(C#N)C[C@]35C)[C@@H]1CC[C@@H]2O | inactive |
| CCNc1nc(NC(C)C)nc(SC)n1 | inactive |
| C#CCN(C)[C@H](C)Cc1ccccc1 | inactive |
| Cc1cc(Cl)ccc1O | inactive |
| COP(N)(=O)SC (stereo not given) | inactive |
| c1ccc(OP(Oc2ccccc2)Oc2ccccc2)cc1 | inactive |
